Assay in all cases: PBM binding z-score (relative to random genomic background probes); higher = stronger binding; sequences stand for … in GC…GCGATTGACAGCGTAGAATGAAGG
Experiment [1] relates to FXR:RXRa (NR concentration 270 nM, RXRa partner concentration 90 nM). The gist of the method: (§1)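 Random background probes are the reference for binding z-scores. These scores derive from regression-normalized fluorescence on custom Agilent 4×180K protein-binding microarrays incubated 1 h with ligand-free nuclear receptor dimers. Binding was detected with antibodies against each partner (one per run).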

Experiment [2] has as its system LXRa:RXRa (NR concentration 270 nM, RXRa partner concentration 90 nM). Put shortly: as §1
Experiment [3] relates to LXRa homodimer (NR concentration 270 nM). Put shortly:
as §1

Experiment [4] deals with LXRb:RXRa (NR concentration 270 nM, RXRa partner concentration 90 nM). Put shortly:
as §1

In experiment [5] the test system is LXRb homodimer (NR concentration 270 nM). The gist of the method:
as §1

The subject of experiment [6] is PPARa:RXRa (NR concentration 270 nM, RXRa partner concentration 90 nM). Put shortly:
as §1

For experiment [7], the system named is PPARg:RXRa (NR concentration 180 nM, RXRa partner concentration 90 nM). Put shortly:
as §1

In experiment [8] the test system is PPARg:RXRa 270nM:90nM, anti-RXR (NR concentration 270 nM, RXRa partner concentration 90 nM). The gist of the method:
as §1

In experiment [9] the test system is PPARg:RXRa 30nM:10nM, anti-RXR (NR concentration 30 nM, RXRa partner concentration 10 nM). Put shortly:
as §1

The subject of experiment [10] is PPARg:RXRa 90nM:30nM, anti-RXR (NR concentration 90 nM, RXRa partner concentration 30 nM). The gist of the method: as §1
Experiment [11] relates to PPARg:RXRa DBDmut IVT, anti-RXR (DBD mutation: RXRa K156A/R161A, NR concentration 270 nM, RXRa partner concentration 90 nM). Put shortly: as §1
In experiment [12] the test system is PPARg:RXRa IVT, anti-PPARg (NR concentration 270 nM, RXRa partner concentration 90 nM). Put shortly:
as §1

For experiment [13], the system named is PPARg DBDmut:RXRa IVT, anti-PPARg (DBD mutation: PPARg1 K132A/R137A, NR concentration 270 nM, RXRa partner concentration 90 nM). Put shortly: as §1
Experiment [14] has as its system PPARg DBDmut IVT, anti-PPARg (DBD mutation: PPARg1 K132A/R137A, NR concentration 270 nM). The gist of the method: as §1
Experiment [15] relates to PPARg homodimer (NR concentration 180 nM). Put shortly: as §1
The test system of experiment [16] is PXR:RXRa (NR concentration 270 nM, RXRa partner concentration 90 nM). Put shortly:
as §1

Experiment [17] has as its system PXR homodimer (NR concentration 270 nM). The gist of the method:
as §1

Experiment [18] deals with RARa:RXR (NR concentration 270 nM, RXRa partner concentration 90 nM). Put shortly:
as §1

The subject of experiment [19] is RARa homodimer (NR concentration 270 nM). Put shortly: as §1
Experiment [20] concerns RARb:RXRa (NR concentration 270 nM, RXRa partner concentration 90 nM). Put shortly: as §1

Consider TGTACAGGGTCAAAGGCCAGAGTACGAATGTCGA, for which the PBM binding z-score is 7.25 in experiment [1]; 4.91 in experiment [2]; -0.0298 in experiment [3]; 4.39 in experiment [4]; 0.326 in experiment [5]; 6.34 in experiment [6]. In addition, the PBM binding z-score came to 8.21 in experiment [7]; 7.42 in experiment [8]; 5.22 in experiment [9]; 7.52 in experiment [10]; 2.29 in experiment [11]; 5.22 in experiment [12]. The PBM binding z-score in experiment [13] is 1.24; in experiment [14], 1.55; in experiment [15], 1.87; in [16], 4.52; in experiment [17], -0.0944; in experiment [18], 6.38. In addition, the values for the PBM binding z-score in experiment [19] and in [20] were 0.38 and 4.42, respectively.
For the sequence GCTCGGAGGACAAGGTCGGAGCTTTGTCCGTAGA, the PBM binding z-score in experiment [1] was -0.163; in experiment [2] it was -0.153; in experiment [3], -0.91; in [4], -0.475; in [5] it was -1.14; in experiment [6], 0.143. Also, the PBM binding z-score in [7] was -1.09; in experiment [8], -0.163; in [9], -1.12; in experiment [10] it was -0.578; in [11] it was -1.06; in [12], -0.138. Moreover, the PBM binding z-score in [13] was -1.21; in experiment [14], -1.93; in experiment [15] it was -0.925; in experiment [16] it was -0.155; in experiment [17] it was -0.823; in experiment [18] it was 0.146. Moreover, the PBM binding z-score is -1.12 in [19] and 1.59 in [20].
Consider GCTCGGAGGACTAGGTCAGAGCTTTGTCCGTAGA, for which the PBM binding z-score in experiment [1] was -0.693; in experiment [2] it was -0.505; in experiment [3], -1.09; in experiment [4] it was -0.622; in experiment [5], -1.5; in experiment [6], 0.919. For the same sequence, the PBM binding z-score in [7] is 0.339; in experiment [8], 1.04; in experiment [9] it was -1.04; in experiment [10] it was 0.269; in experiment [11], 2.42; in experiment [12], 2.73. Also, the PBM binding z-score in experiment [13] was -1.06; in experiment [14], -1.65; in [15], -0.329; in [16], -0.496; in experiment [17] it was -0.984; in experiment [18], -0.285. Besides, the results for the PBM binding z-score in [19] and in [20] were -1.53 and 1.27, respectively.
TCTATTCGTTGAAGGGCAACCGACGAGTCCGTTT: the PBM binding z-score in experiment [1] stood at 0.909; in experiment [2], 1.05; in [3], 0.235; in experiment [4], 1.05; in experiment [5], 0.752; in experiment [6] it was 1.25. In addition, the PBM binding z-score was 0.0836 in experiment [7]; 2.42 in experiment [8]; 3.64 in [9]; 3.2 in [10]; 2 in experiment [11]; 0.764 in experiment [12]. Besides, the PBM binding z-score in experiment [13] was 0.959; in experiment [14] it was 0.28; in experiment [15], 0.703; in experiment [16], 0.999; in experiment [17], 0.546; in experiment [18] it was 0.933. Also, the results for the PBM binding z-score in experiment [19] and in [20] were 0.583 and 1.56, respectively.
Turning to GCTAGCAGGCCATTTGGGTCACTCATTGACGGGC, the PBM binding z-score in [1] is 0.033; in experiment [2], -0.0107; in [3] it was -0.528; in experiment [4], -0.128; in experiment [5], -0.903; in experiment [6], 1. Besides, the PBM binding z-score was 0.357 in experiment [7]; 0.27 in experiment [8]; -0.512 in experiment [9]; -0.18 in [10]; 1.91 in experiment [11]; 1.84 in experiment [12]. Moreover, the PBM binding z-score in experiment [13] was -1.26; in experiment [14] it was -0.505; in experiment [15], -0.295; in [16], 0.252; in [17], -0.137; in experiment [18], 0.652. Besides, the PBM binding z-score was -0.74 in experiment [19] and 1.26 in [20].
As to AATACAGGGTCATCGTAAGCCAGAGTACGCACAG, the PBM binding z-score in [1] was found to be 7.41; in [2], 6.05; in experiment [3] it was 2.24; in experiment [4] it was 4.69; in experiment [5], 1.14; in [6] it was 6.1. Moreover, the PBM binding z-score came out at 6.63 in experiment [7]; 5.96 in experiment [8]; 2.84 in experiment [9]; 4.83 in experiment [10]; 2.67 in experiment [11]; 4.15 in experiment [12]. Moreover, the PBM binding z-score in experiment [13] amounted to 1.58; in [14] it was 1.04; in [15] it was 1.65; in [16], 4.05; in experiment [17], 1; in [18], 4.6. The PBM binding z-score in experiment [19] is 0.623; in experiment [20], 4.43.

These data come from the supplement of paper PMC6555819.
